Rows were chosen to be rich in hits. Some 0.95% of all compounds tested hit in one or more screens of this group.
PrPC TRFRET: inhibitors of human cell surface prion protein PrPC; TR-FRET read-out; inhibition, % at 13.8 µM; actives 0.43% (n = 370,000); AID 720596; in the data active = inhibition above about 24%; also: 0% = median of the test wells and 100% = reference compound wells
BJeLR lethal: kills HRASV12-expressing BJeLR cells. actives 0.17% (n = 300,000). inhibition, % (no concentration beside the values). BJeLR (HRASV12) viability, CellTiter-Glo ATP luminescence, 48 h; in the data active = inhibition above about 50%
RN4220 kill: S. aureus RN4220 growth inhibition; OD600, 16 h; inhibition, % (test concentration not listed); actives 0.33% (n = 330,000); in the data active = inhibition above about 85%;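 also: plate controls were untreated cells for no effect and reference antibiotic for full effect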
Sa ugtP lethal: growth inhibition of S. aureus ugtP deletion strain; S. aureus RN4220 ugtP deletion, OD600 growth, 16 h; growth inhibition, % (test concentration not listed); actives 0.54% (n = 330,000); AID 1259309; in the data active = growth inhibition above about 68%;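 also: plate controls were untreated wells for no effect and antibiotic for full effect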
PrPC confirm: confirmation of inhibitors of cell surface human prion protein; shares compounds with PrPC TRFRET; cell surface PrPC level, TR-FRET; inhibition, % at 13.8 µM; actives 65% (n = 1,500); AID 743200; in the data active = inhibition above about 25%
LD9 tox: counter-screen for PrPc inhibitors: cytotoxicity in LD9 cells. luminescence viability. inhibition, % at 13.8 µM. shares compounds with PrPC TRFRET. actives 29% (n = 1,500); in the data active = inhibition above about 9.5%
Active calls of the source: *; / = no result given.

SMILES | PrPC TRFRET | BJeLR lethal | RN4220 kill | Sa ugtP lethal | PrPC confirm | LD9 tox
COc1ccc(-c2nc3c(C)cc(Br)cn3c2CC(C)(C)C)cc1OC | 42* | / | / | / | 52* | -4
CN(C)CCCN1C(=O)C(=O)C(=C(O)c2ccncc2)C1c1ccccc1 (configuration not stated) | / | / | 4 | -3 | / | /
O=C(CSc1ncnc2ccccc12)NCCc1ccccc1 | 62* | -1 | 7 | 1 | 79* | -8
Cc1ccc(C(C)C)c(OCc2ccc(C(=O)N/N=C/c3ccc(O)cc3O)cc2)c1 | 38* | 35 | / | / | 43* | 17*
O=[N+]([O-])c1c(Nc2ccc(O)cc2)cc(Cl)c2nonc12 | 80* | 52* | 100* | 99* | 94* | 99*
Clc1ccc(NN=Cc2cccnc2)cc1 | / | / | -5 | -13 | / | /
COc1cccc2sc(Nc3nnc(-c4cccs4)o3)nc12 | 4 | 23 | 9 | 4 | / | /
O=S(=O)(CCN1CCN(c2ccccc2O)CC1)c1cc(Cl)ccc1Cl | 36* | / | 5 | 5 | 3 | -2
COc1ccc(-n2ncc3c(N4CCC(C(N)=O)CC4)ncnc32)cc1 | 36* | 0 | 3 | -4 | 29* | -4
Cc1cc2cc(CNC(=S)Nc3ccc(OC(F)(F)F)cc3)ccc2n1C | 27* | -23 | -4 | -1 | 34* | -4
Cc1cc(O)c(C=NNc2ccccc2Cl)c(=O)o1 | / | / | 6 | 5 | / | /
CC(C)CCNC(=O)C(NS(=O)(=O)c1ccc2c(c1)c(=O)n(C)c(=O)n2C)c1ccccc1 (configuration not stated) | -2 | 8 | 3 | -2 | / | /
Cn1cnc2c1c(=O)n(Cc1cccc(Br)c1)c(=O)n2C | 0 | -3 | 5 | -10 | / | /
CCCCCCn1cc(C(=O)O)c(=O)c2cc(F)c(N3CCN(C(=O)OCC)CC3)cc21 | 0 | 2 | 2 | 6 | / | /
Nc1cccnc1S(=O)(=O)c1ccccc1 | 6 | 0 | -1 | 12 | / | /
CNC(=O)COc1ccccc1C(=O)Nc1ccc2c(c1)oc1ccccc12 | 31* | 9 | -3 | -14 | 32* | -2
COc1ccc(C(C(=O)NC2CCCC2)N(C(=O)c2snc(-c3ccc(F)cc3)c2N)c2ccc(F)cc2)cc1 (configuration not stated) | 2 | 6 | -2 | -1 | / | /
Cc1cccc(NC(=O)NCc2ccc3c(c2)cc(C)n3C)c1 | 22 | 8 | 3 | 3 | / | /
COc1ccc(C(=O)C[n+]2cc(Br)cc3ccccc32)cc1[N+](=O)[O-] | 27* | -5 | -6 | -3 | 9 | -1
O=C1OCCC1Sc1ncnc2sccc12 (configuration not stated) | 31* | -3 | 1 | 3 | 32* | 3
COC(=O)C1CCN(C(=O)c2cc(-c3ccc(Cl)s3)nc3ccccc23)CC1 | 36* | / | -3 | 4 | 33* | 27*
Clc1ccc(N/N=C/c2cccnc2)cc1 | 25* | 1 | / | / | 17 | 2
CCOC(=O)N1CCN(S(=O)(=O)c2ccc(C(=O)NNc3nc4c(C)cc(C)cc4s3)cc2)CC1 | 25* | -3 | 14 | -1 | 25* | 4
CC(=NNC(=O)c1ccoc1C)c1ccc(Br)s1 | / | / | -1 | 0 | / | /
CN(C)Cc1c(C(=O)NN=Cc2cccc(OCc3ccc(F)cc3)c2)nnn1-c1nonc1N | / | / | 7 | 7 | / | /
SMILES | PrPC TRFRET | BJeLR lethal | RN4220 kill | Sa ugtP lethal | PrPC confirm | LD9 tox
CC(C)c1ccc(C2NCc3ccccc3-n3cccc32)cc1 (configuration not stated) | 1 | 13 | 21 | 74 | / | /
CC(=O)c1ccc(-c2ccc(C3C4C=CCC(C)C4C(=O)N3Cc3ccccc3)c(F)c2)cc1 (configuration not stated) | / | / | 4 | -17 | / | /
CC12CCC3C(CCC4(O)CC(O)CCC34C=O)C1(O)CCC2C1=CC(=O)OC1 (configuration not stated) | 0 | / | / | / | / | /
CCCCC(=O)NC(c1ccccc1)c1ccc2cccnc2c1O (configuration not stated) | 29* | 25 | / | / | 27* | 19*
COc1ccc(C)cc1CN1C(=O)c2ccccc2C1=O | 28* | 7 | 0 | 5 | -4 | -5
COc1ccc(C(C(=O)NC2CCCC2)N(C(=O)c2snc(-c3ccc(F)cc3)c2N)c2ccc(OC)cc2)cc1 (configuration not stated) | 46* | 4 | 0 | -4 | 60* | 0
O=C(CSc1nc2ccccc2c(=O)[nH]1)NC1CCCCC1 | 14 | / | / | / | / | /
COc1ccc(N2CCN(c3ccc(NC(=O)c4ccc5c(c4)OCO5)cc3C#N)CC2)cc1 | / | -7 | 1 | 2 | / | /
CCC(Sc1ccc2nnc(-c3ccc(F)cc3)n2n1)C(=O)O (configuration not stated) | 38* | 11 | -1 | 9 | 58* | -8
NS(=O)(=O)c1ccc(NC(=O)CSc2nc3ccccc3c(=O)n2-c2ccc(Br)cc2)cc1 | 34* | / | / | / | 20 | -1
COc1ccc2oc(=NNC(=O)c3cccs3)c(C(N)=O)cc2c1 | / | / | 7 | 4 | / | /
Clc1ccc2c(NN=Cc3cccnc3)ccnc2c1 | / | / | 3 | 9 | / | /
O=C(CSc1nncc2ccccc12)Nc1ccc(F)cc1 | 37* | -16 | 6 | 5 | 48* | -5
O=C(CNC(=O)c1cccc(Cl)c1)NN=C/C=C/c1ccccc1 | / | / | -3 | 9 | / | /
O=C(O)c1cc(O)c2c(c1)[C@H]([C@H]1c3cc(C(=O)O)cc(O)c3C(=O)c3c(O[C@@H]4O[C@H](CO)[C@@H](O)[C@H](O)[C@H]4O)cccc31)c1cccc(OC3O[C@H](CO)[C@@H](O)[C@H](O)[C@H]3O)c1C2=O (some centres not stated) | 91* | -15 | / | / | 12 | 0
CCCC(=O)NC(c1ccc(OC)cc1)c1ccc2cccnc2c1O (configuration not stated) | 27* | 31 | 9 | 5 | 26* | 32*
CC(=NNC(=O)c1ccc(N(C)C)cc1)c1cccnc1 | / | / | 4 | 5 | / | /
CC(C(=O)NCc1ccccn1)C1C[C@]1(C)C(NC(=O)OCc1ccccc1)c1ccccc1 (some centres not stated) | / | / | 2 | 4 | / | /
CCC(=O)N1CCc2cc(Br)c(S(=O)(=O)NCCCN(CC)Cc3ccccc3)cc21 | -10 | / | / | / | / | /
O=c1oc2cc(O)ccc2c2ccccc12 | 28* | -3 | 1 | -2 | 33* | 0
CC(C)C(NC(=O)NCCc1ccc(F)cc1)C(=O)O (configuration not stated) | / | / | 3 | -3 | / | /
S=c1[nH]nc(-c2cccc(Br)c2)o1 | 25* | -5 | 14 | -11 | 36* | -3
O=C1C(Cl)=C(Nc2ccc3cn[nH]c3c2)C(=O)c2ccccc21 | 71* | 87* | 42 | 20 | 22 | 98*
COC(=O)C1=C(c2ccc(-c3ccccc3)c(F)c2)CC2CCC1N2C(=O)N1CCC(C)CC1 (configuration not stated) | / | / | 0 | 13 | / | /
CCOc1ccc(N2C(=O)CC(Sc3ncccn3)C2=O)cc1 (configuration not stated) | 0 | 5 | 3 | 0 | / | /
CCOC(=O)c1sc2ncnc(NCc3ccco3)c2c1C | 24* | -10 | 2 | 0 | 18 | 15*
Cc1ccc(C(=O)NCc2ccncc2)cc1S(=O)(=O)Nc1cccc(C)c1C | 24* | -8 | 2 | 2 | 32* | -3

Screening data as filed in PubChem.
